# Test results from PubChem BioAssay (NCATS).
# Inconclusive results are not listed. A call without a number means that no potency is given here. Unmarked numbers belong to inactive results. Active and inactive are the calls of the source. Calls follow the shape of the dose curve; as a rule, active = well fitted curve in the direction sought with a large enough effect; inconclusive = small, poorly fitted or top-dose-only effect, or another doubt; inactive = no such curve, though single readings can be large; an effect the other way counts as inactive or inconclusive.
# How the values were obtained:
# Hek293T = assay: Primary qHTS to identify gynecologic anti-cancer compounds using libraries of approved drugs and bioactive compounds (AID 1345084); conditions: Gynecologic cancer cell panel viability, ATPlite luminescence, 48 h, control line for the selectivity index; series mostly up to 57.5 µM; also: nearly all actives have a fitted effect of over 55% in size
# How it was run: (§1)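 Five-point cytotoxicity, 48 h drug exposure at 37 C, 5% CO2, on cells seeded 16 h beforehand. ATP content read by ATPlite luminescence.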
# JEG-3 = assay: as above; conditions: Gynecologic cancer cell panel viability, ATPlite luminescence, 48 h; series mostly up to 57.5 µM
# How it was run: as §1
# OV90 = assay: as above; conditions: Gynecologic cancer cell panel viability, ATPlite luminescence, 48 h; series mostly up to 57.5 µM
# How it was run: as §1
# PA-1 = assay: as above; conditions: Gynecologic cancer cell panel viability, ATPlite luminescence, 48 h; series mostly up to 57.5 µM
# How it was run: as §1
# SKOV3 = assay: as above; conditions: Gynecologic cancer cell panel viability, ATPlite luminescence, 48 h; series mostly up to 57.5 µM
# How it was run: as §1
# Tov-21-G = assay: as above; conditions: Gynecologic cancer cell panel viability, ATPlite luminescence, 48 h; series mostly up to 57.5 µM
# How it was run: as §1
# Tov112D = assay: as above; conditions: Gynecologic cancer cell panel viability, ATPlite luminescence, 48 h; series mostly up to 57.5 µM
# How it was run: as §1
# [1] = Drug repurposing screens with cells derived from glioblastoma tumor samples (AID 1345199); conditions: GBM patient neurospheres viability, ATP luminescence, 48 h; also: nearly all actives have a fitted effect of over 40% in size
# How it was run: (§2)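 Primary testing used CD133+ neurospheres from four GBM patients, seven concentrations, 48 h exposure and ATP-based viability; confirmation added three slower-growing patient lines.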
# astro = assay: as above; conditions: viability, ATP luminescence, 48 h; series mostly up to 45.9 µM
# How it was run: as §2
# [2] = at 45.9 µM (top of the series), tumour line B
# [3] = at 46.1 µM (top of the series), tumour line C
# [4] = at 45.9 µM (top of the series), tumour line D
# Potency is read from the fitted curve at half-maximal effect.
Compound,Potency (Hek293T),Potency (JEG-3),Potency (OV90),Potency (PA-1),Potency (SKOV3),Potency (Tov-21-G),Potency (Tov112D),"activity, negative = cell killing [1, 2] [%]","activity, negative = cell killing [1, 3] [%]",Potency ([1]; tumour line A),"activity, negative = cell killing [1, 4] [%]","activity, negative = cell killing ([1]; at 46 µM (top of the series), tumour line A) [%]",Potency (astro),Potency ([1]; tumour line C)
C#C[C@]1(O)CC[C@H]2[C@@H]3CCc4cc(OC)ccc4[C@H]3CC[C@@]21C,inactive,inactive,inactive,inactive,inactive,inactive,inactive,-27.2,-5.96,39.8 µM (active),,,,
C[C@@H](O)[C@H]1C(=O)N2C(C(=O)O)=C([C@H]3CCCO3)S[C@H]12,inactive,inactive,inactive,inactive,inactive,inactive,inactive,-7.31,-5.94,,-12.1,,,
N/C(=N\N=C\c1ccc(Cl)cc1)N/N=C/c1ccc(Cl)cc1,inactive,inactive,inactive,inactive,31.6 µM (active),inactive,inactive,,,,,,,
CCCCCCCCCCC[C@@H](C[C@@H]1OC(=O)[C@H]1CCCCCC)OC(=O)[C@H](CC(C)C)NC=O,inactive,inactive,inactive,inactive,inactive,inactive,inactive,,,10 µM (active),-23,,,
NC1CCN(c2nc3c(cc2F)c(=O)c(C(=O)O)cn3-c2ccc(F)cc2F)C1 (configuration not stated),inactive,inactive,inactive,inactive,inactive,inactive,inactive,-3.86,,,-30,-29.1,,
CN(CCCN1c2ccccc2CCc2ccccc21)CC(=O)c1ccc(Cl)cc1,inactive,inactive,inactive,inactive,inactive,inactive,inactive,,,,,,,
CCc1ccc(C(=O)C(C)CN2CCCCC2)cc1 (configuration not stated),inactive,inactive,inactive,inactive,inactive,inactive,inactive,-6.35,-19,17.8 µM (active),-22.1,,inactive,
O=C(NC1CCN(CCc2c[nH]c3ccccc23)CC1)c1ccccc1,inactive,inactive,inactive,inactive,inactive,inactive,inactive,,,11.2 µM (active),-28,,,20.6 µM (active)
CO[C@]12C[C@@H](COC(=O)c3cncc(Br)c3)CN(C)[C@@H]1Cc1cn(C)c3cccc2c13,inactive,inactive,inactive,inactive,inactive,inactive,inactive,-27.1,-7.09,,-16.6,,,
Clc1cccc(C(c2ccc3nc[nH]c3c2)n2ccnc2)c1 (configuration not stated),inactive,inactive,inactive,inactive,inactive,inactive,inactive,,,,,,,
